Rows were chosen to be rich in hits. Some 1.2% of all compounds tested hit in one or more screens of this group.
PLC-gamma1 inh: blocks human PLC-gamma1 enzyme activity | 370,000 compounds, 0.84% hits | P19174 | inhibition, % at 12.2 µM | AID 720700 | purified PLC-gamma1, fluorogenic substrate, fluorescence; in the data active means inhibition above about 9.5%
GC-B act: GC-B (human) receptor activation. HEK293-GC-B cells, CNP EC30, cGMP TR-FRET; 0% at EC30 CNP, 100% saturating CNP. activation, % at 10 µM. 370,000 compounds, 0.11% hits;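 active means activation at 10 µM reaching about 35% in either raw or pattern-adjusted values, limit read from the data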
GC-A act: GC-A (human) enzyme activation; P16066; HEK293 GC-A cells, cGMP TR-FRET, EC30 ANP; 0% at EC30 ANP, 100% saturating ANP; activation, % at 10 µM; 370,000 compounds, 0.14% hits; AID 1671463; in the data active means activation above about 40%
PLC-beta3 inh: PLC-beta3 (human) inhibition, primary screen. Purified PLC-beta3, fluorogenic substrate, fluorescence. 370,000 compounds, 0.18% hits. inhibition, % at 12.2 µM;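 further: 0% = median of compound wells on plate and 100% = full blocker control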
PLCgamma1 ctr: counter-screen for PLC-beta3 inhibitors: inhibitors of human PLC-gamma1. AID 743258. 3,300 compounds, 3.1% hits. shares compounds with PLC-gamma1 inh. purified PLC-gamma1, fluorogenic substrate, fluorescence. inhibition, % at 12.3 µM; in the data active means inhibition above about 9.5%
PLCb3 confirm: human PLC-beta3 inhibition, confirmation; shares compounds with PLC-gamma1 inh; inhibition, % at 12.3 µM; 3,300 compounds, 1% hits; purified PLC-beta3, fluorogenic substrate fluorescence
Numbers without * were called inactive; / = not tested or not shown. Unless noted, no stated cut-off is given here; in the data, active means inhibition above about 11%; inactive means the rest.

SMILES	PLC-gamma1 inh	GC-B act	GC-A act	PLC-beta3 inh	PLCgamma1 ctr	PLCb3 confirm
CC(=O)CC(=O)C1C(=O)N(C)C(=O)N(C)C1=O	11*	-1	-4	3	-2	1
Cc1cccc(C)c1OP(N)(=O)Oc1c(C)cccc1C	9.6*	-5	2	-7	0	-33
C=CCn1c(O)c(C(C)=NCCCN2CCOCC2)c(=O)[nH]c1=O	0	5	2	2	/	/
CC1(C)CC(n2[nH]c(=O)c3c2NC(=O)CSC3c2ccccc2)CCO1 (centres undefined)	17*	4	4	10	-4	-13
COc1ccc(-c2ccc3c(c2)CN(c2cccc(Cl)c2)Cc2cnnn2-3)cc1	13*	-8	8	-4	-4	-10
COC(=O)C1=C(c2ccc(S(C)(=O)=O)cc2)C[C@@H]2CC[C@H]1N2C(=O)N1CCC(C)CC1	-1	1	1	-2	/	/
O=C(COc1ccccc1)N1CCN(Cc2c[nH]c3ccccc23)CC1	11*	-8	-5	-1	-4	-1
CCCCN(Cc1ccccc1)C1CCN(CCc2ccccc2)CC1	13*	-5	-3	8	-3	-1
NCC(O)c1cc(O)c(O)cc1F (centres undefined)	-1	1	-2	-2	/	/
CCCCC(=O)N/N=C/c1c(O)n(C2CC2)c(=S)[nH]c1=O	10*	-1	2	8	-7	-3
CSc1ccc(C(=O)C(C)(C)N2CCOCC2)cc1	11*	1	-2	1	0	0
Cc1cc(Cl)nc(N)n1	13*	0	-3	7	-4	3
COc1ccc(-c2ccc3c(c2)CN(CC(C)C)Cc2cnnn2-3)cc1	-29	5	-1	-40	/	/
COc1ccc(CC(C)NCCc2ccc(OC)c(OC)c2)cc1 (centres undefined)	8	-10	-10	5	/	/
Cc1nn(-c2ccccc2)c2c1C(c1ccc3c(c1)OCO3)SCC(=O)N2 (centres undefined)	-1	5	2	-2	/	/
Cc1ccc(C2SCC(=O)Nc3c2c(=O)[nH]n3C2CCOC(C)(C)C2)cc1 (centres undefined)	3	3	1	-1	/	/
CN1C(=O)C(c2ccccc2)C(=O)N(C)C1=O	5	3	2	-1	/	/
O=C1NC(=O)C(=Cc2ccc(SC3CCCCC3)o2)C(=O)N1	-17	17	55*	-19	/	/
COc1ccccc1-n1c(CNCC2CCCO2)nc2ccccc2c1=O (centres undefined)	13*	-3	-1	11*	9.6*	4
Cc1cc(C)n2nc(SC(C)C(=O)N3CCC4(CC3)OCCO4)nc2n1 (centres undefined)	12*	8	3	2	-4	-2
CCC(=NCc1ccco1)c1c(O)n(C)c(=O)n(C)c1=O	2	7	8	-8	/	/
CCC(=NCC1CCCO1)c1c(O)n(Cc2ccccc2)c(=O)[nH]c1=O (centres undefined)	8	10	12	20*	-2	15*
Cc1ccc(N(C)C(=O)Oc2cccc3cccnc23)cc1	6	1	-2	7	/	/
CC[C@]12CCN(CC3(O)CC3)[C@H](Cc3ccc(O)cc31)C2(C)C	-2	1	3	1	/	/
COC(=O)c1c(C)n(Cc2ccc3c(c2)OCO3)c2ccc(O)cc12	11*	22	78*	-6	-11	-12
SMILES	PLC-gamma1 inh	GC-B act	GC-A act	PLC-beta3 inh	PLCgamma1 ctr	PLCb3 confirm
COC(=O)C1=C(c2ccc(OC(F)(F)F)cc2)C[C@@H]2CC[C@H]1N2C(=O)NCC1CC1	6	126*	0	4	/	/
CN1CCN(CCC(C#N)(c2ccccc2)c2ccccc2)CC1	11*	-4	-9	12*	9	1
COC(=O)C1=C(c2ccc(OC(F)(F)F)cc2)C[C@@H]2CC[C@H]1N2C(=O)N1CCc2cc(OC)c(OC)cc2C1	-3	-5	-1	-10	/	/
COC(=O)C1=C(c2cccc(C#N)c2)C[C@@H]2CC[C@H]1N2C(=O)NCc1cc(C)oc1C(F)(F)F	-1	-2	-1	5	/	/
O=C(Nc1ccc(F)cc1)N1Cc2ccccc2-n2nncc2C1	4	-8	0	2	/	/
O=c1[nH]c2ccccc2n1C1CCN(C(c2cccs2)c2nnnn2-c2ccc3c(c2)OCCO3)CC1 (centres undefined)	-1	2	-7	1	/	/
CCN1CCC2(CC1)NC(CO)(CO)CO2	11*	-2	0	0	-3	-1
CC1(C)CC(=O)CC(C)(C)N1O	11*	1	-2	6	-5	-1
CCCCn1c(O)c(C(CC)=NCCc2ccccc2)c(=O)[nH]c1=O	9.9*	21	21	-1	-1	-1
O=[N+]([O-])O[C@H]1CO[C@H]2[C@@H]1OC[C@H]2O[N+](=O)[O-]	1	4	3	4	/	/
CN(C)CP(=O)(O)CN(C)C=O	8	1	1	12*	-1	2
O=c1ccc2cc3ccoc3c(O)c2o1	-25	-4	2	-29	/	/
O=C(C1CC(c2ccccc2O)=NO1)N1CCC2(CC1)OCCO2 (centres undefined)	1	-2	0	-3	/	/
COC(=O)C1=C(c2ccc(OC(F)(F)F)cc2)C[C@@H]2CC[C@H]1N2C(=O)N1CCCC1	12*	-7	-1	4	-4	-2
COC(=O)C1=C(c2cc3ccccc3o2)C[C@@H]2CC[C@H]1N2C(=O)N1CCC(O)CC1	-1	4	1	1	/	/
COC(=O)C1=C(c2ccc(-c3ccccc3)c(F)c2)C[C@@H]2CC[C@H]1N2C(=O)NCc1cc(C)oc1C(F)(F)F	10.0*	-2	-3	8	/	/
CC(=NCc1ccco1)c1c(O)n(C)c(=O)n(C)c1=O	10*	1	0	4	-2	-1
Cc1cccc(OP(N)(N)=O)c1C	4	-1	-1	1	/	/
CC1(C)CN2C(c3ccc(Cl)cc3)N2C1 (centres undefined)	2	-2	-2	1	/	/
CC(=NCCCN1CCOCC1)c1c(O)[nH]c(=O)[nH]c1=O	15*	1	0	2	-2	3
CC1(C)CN(S(=O)(=O)OCC(Cl)(Cl)Cl)C(=O)N1	9.8*	6	3	7	/	/
O=C1CC(c2ccccc2)CN1 (centres undefined)	4	14	5	-6	/	/
CC(NC1CCCCC1)C(O)C12CC3CC(CC(C3)C1)C2 (centres undefined)	4	0	1	2	/	/
COc1ccccc1-n1c(O)c(/C=N/N2CCCCC2)c(=O)n(-c2ccccc2OC)c1=S	-1	0	4	-8	/	/
CCOC(=O)[C@]12Cc3ccc4ccccc4c3[C@H]1N(Cc1ccccc1)C(=O)c1ccccc12	11*	-6	-9	1	-7	-3

Screening data deposited in PubChem by several laboratories.
